Results on 10 compounds are retold here after ChEMBL document CHEMBL3988442, “University of Dundee, Small-Polar-MMV Screening Library” (2021).

Each structure is given as a SMILES string. For some assays here: Results with a measured potency or affinity are listed apart.

Common to all, as to parameters: scale not given: direction of the effect not stated beside the values
Experiment [1] deals with Protein translocase subunit SecA (Escherichia coli (strain K12)) (UniProt P10408). As to the kind of experiment: Assay to Identify E. coli SecA ATPase Inhibitors. Format: functional. The following applies: 30 µM.
In experiment [2] the target is T1, Ubiquitin-activating enzyme e1, putative (Leishmania donovani (strain BPK282A1)) (UniProt E9BSI1).
T1 sequence (whole entry): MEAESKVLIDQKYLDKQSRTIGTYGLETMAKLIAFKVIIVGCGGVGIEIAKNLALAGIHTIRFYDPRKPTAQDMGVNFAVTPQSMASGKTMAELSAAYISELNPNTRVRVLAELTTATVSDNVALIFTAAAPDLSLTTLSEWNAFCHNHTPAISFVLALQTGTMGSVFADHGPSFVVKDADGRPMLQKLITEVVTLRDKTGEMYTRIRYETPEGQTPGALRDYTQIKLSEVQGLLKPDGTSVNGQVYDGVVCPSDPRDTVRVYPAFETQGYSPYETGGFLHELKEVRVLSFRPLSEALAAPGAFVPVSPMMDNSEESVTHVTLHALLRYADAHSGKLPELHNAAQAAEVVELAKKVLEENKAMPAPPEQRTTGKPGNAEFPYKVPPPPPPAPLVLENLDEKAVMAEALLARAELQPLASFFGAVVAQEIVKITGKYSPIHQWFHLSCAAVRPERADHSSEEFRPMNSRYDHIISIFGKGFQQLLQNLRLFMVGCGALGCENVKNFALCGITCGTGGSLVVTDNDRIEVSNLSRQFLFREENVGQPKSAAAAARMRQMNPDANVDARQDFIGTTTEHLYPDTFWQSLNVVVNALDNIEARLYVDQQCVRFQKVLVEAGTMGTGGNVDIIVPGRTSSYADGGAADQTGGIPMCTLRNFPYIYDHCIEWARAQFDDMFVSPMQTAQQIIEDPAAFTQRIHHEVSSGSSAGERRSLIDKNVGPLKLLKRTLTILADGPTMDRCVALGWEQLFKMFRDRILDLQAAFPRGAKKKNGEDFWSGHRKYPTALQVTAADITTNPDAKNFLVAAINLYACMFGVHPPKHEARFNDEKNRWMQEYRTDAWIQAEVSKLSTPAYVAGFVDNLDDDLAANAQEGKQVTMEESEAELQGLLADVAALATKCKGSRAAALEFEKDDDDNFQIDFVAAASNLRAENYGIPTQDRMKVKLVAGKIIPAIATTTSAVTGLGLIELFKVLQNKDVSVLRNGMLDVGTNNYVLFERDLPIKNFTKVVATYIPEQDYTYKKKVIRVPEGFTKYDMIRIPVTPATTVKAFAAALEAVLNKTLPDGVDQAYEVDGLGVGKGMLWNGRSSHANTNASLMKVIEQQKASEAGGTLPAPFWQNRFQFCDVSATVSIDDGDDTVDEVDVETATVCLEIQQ
The experiment can be described thus: Leishmania donovani Ubiquitin Activating Enzyme (LdE1). Format: functional. The following applies: 30 µM.

Experiment [3] concerns the target AMP-activated protein kinase, AMPK (Homo sapiens) (UniProt P54646+O43741+P54619+Q9UGJ0+Q9Y478+Q13131+Q9UGI9). The experiment can be described thus: AMP-dependent Kinase enzyme assay. An in vitro enzyme assay that detects ADP turnover that is directly proportional to AMPK activity. This uses naive AMPK that is activated during the assay with MK-8722. Format: functional. The conditions noted are these: 30 µM.

In experiment [4] the target is Sialic acid-binding Ig-like lectin 9 (Homo sapiens) (UniProt Q9Y336). As to the kind of experiment: Hs-Siglec9 ALPHAscreen SOP 20170721. The following applies: 10 µM. (Bead proximity is the source of the signal in Alpha formats.)
For experiment [5], the system named is Trypanosoma cruzi. The experiment can be described thus: Trypanosoma cruzi phosphomannomutase and mannose-1-phosphate guanylyltransferase assay. Format: functional. The conditions noted are these: 10 µM.
Experiment [6] addresses T2, Arginase-2, mitochondrial (Homo sapiens) (UniProt P78540).
T2 sequence (whole entry): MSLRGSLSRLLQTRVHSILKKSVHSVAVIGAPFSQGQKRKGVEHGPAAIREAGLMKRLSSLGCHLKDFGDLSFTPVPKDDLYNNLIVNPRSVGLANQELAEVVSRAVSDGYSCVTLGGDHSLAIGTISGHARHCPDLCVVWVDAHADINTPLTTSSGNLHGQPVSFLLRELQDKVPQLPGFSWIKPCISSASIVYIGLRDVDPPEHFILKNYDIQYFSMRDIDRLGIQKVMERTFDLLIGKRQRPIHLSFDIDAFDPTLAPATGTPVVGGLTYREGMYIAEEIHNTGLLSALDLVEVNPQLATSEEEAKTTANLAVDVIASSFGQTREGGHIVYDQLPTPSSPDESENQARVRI
As to the kind of experiment: in vitro enzyme assay to detect the production of urea directly proportional to the activity of Arginase II. Also: in the data most compounds retested in dose-response had high values. Format: functional. The following applies: 33.3 µM.

Experiment [7] has as its target T3, Proteasome subunit beta (Trypanosoma cruzi) (UniProt O96673).
T3 sequence (whole entry): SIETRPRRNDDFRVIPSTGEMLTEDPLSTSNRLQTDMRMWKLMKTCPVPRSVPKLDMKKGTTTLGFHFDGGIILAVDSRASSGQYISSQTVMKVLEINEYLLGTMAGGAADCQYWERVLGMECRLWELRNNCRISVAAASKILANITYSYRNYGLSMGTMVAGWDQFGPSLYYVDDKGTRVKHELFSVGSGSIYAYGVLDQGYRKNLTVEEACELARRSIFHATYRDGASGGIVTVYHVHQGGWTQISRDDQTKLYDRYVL
The experiment can be described thus: Trypanosoma cruzi proteasome chymotrypsin-like activity (TcProtChymo) assay. Also: in the data most compounds retested in dose-response had high values. Format: functional. The following applies: 9.37 µM.

Experiment [8] is filed under the species Homo sapiens. The experiment can be described thus: To identify inhibition of the IFN signalling (Jak-Stat) pathway via expression of an eGFP reporter gene under the control of an IFN-stimulated response element (ISRE) containing MxA promoter. Format: functional. The conditions noted are these: 30 µM. For orientation: A reporter such as luciferase makes a cellular process visible.

Experiment [9] addresses T4, Tyrosyl-tRNA synthetase, putative (Trypanosoma cruzi (strain CL Brener)) (UniProt Q4DSP6).
T4 sequence (whole entry): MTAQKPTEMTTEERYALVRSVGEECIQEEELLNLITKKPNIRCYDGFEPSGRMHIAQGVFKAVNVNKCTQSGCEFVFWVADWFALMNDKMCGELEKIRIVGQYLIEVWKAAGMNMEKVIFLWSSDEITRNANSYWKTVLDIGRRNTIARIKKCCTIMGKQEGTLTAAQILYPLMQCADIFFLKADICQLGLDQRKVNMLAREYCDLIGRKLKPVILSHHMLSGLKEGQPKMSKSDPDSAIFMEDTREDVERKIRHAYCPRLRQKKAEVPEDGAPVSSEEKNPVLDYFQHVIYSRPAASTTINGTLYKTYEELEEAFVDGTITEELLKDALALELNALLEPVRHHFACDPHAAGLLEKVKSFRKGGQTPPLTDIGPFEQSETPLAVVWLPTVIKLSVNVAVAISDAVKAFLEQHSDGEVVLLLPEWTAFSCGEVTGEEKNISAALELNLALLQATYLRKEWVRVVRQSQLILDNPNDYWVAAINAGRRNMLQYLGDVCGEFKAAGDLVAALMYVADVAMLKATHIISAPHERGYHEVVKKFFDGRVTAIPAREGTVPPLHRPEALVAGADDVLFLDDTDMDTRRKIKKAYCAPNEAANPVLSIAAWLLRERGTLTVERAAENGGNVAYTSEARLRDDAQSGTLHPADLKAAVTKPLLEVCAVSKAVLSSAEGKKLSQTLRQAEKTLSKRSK
As to the kind of experiment: Trypanosoma cruzi tyrosyl tRNA synthetase (TcYRS) _High Tyrosine SOP. Also: in the data most compounds retested in dose-response had high values. Format: functional. The following applies: 30 µM.

Experiment [10] addresses T4, Tyrosyl-tRNA synthetase, putative (Trypanosoma cruzi (strain CL Brener)). The experiment can be described thus: Trypanosoma cruzi tyrosyl tRNA synthetase (TcYRS) SOP. Format: functional. The conditions noted are these: 30 µM.
Experiment [11] concerns the target Chromo domain-containing protein 1 (Saccharomyces cerevisiae (strain ATCC 204508 / S288c) (Baker's yeast)) (UniProt P32657). As to the kind of experiment: ScCHD-1 Enzyme Inhibition Assay. Also: in the data most compounds retested in dose-response had high values. The experiment is classed as functional. The conditions noted are these: 30 µM.

Chain of Protein translocase subunit SecA (Escherichia coli (strain K12)) (P10408 whole entry): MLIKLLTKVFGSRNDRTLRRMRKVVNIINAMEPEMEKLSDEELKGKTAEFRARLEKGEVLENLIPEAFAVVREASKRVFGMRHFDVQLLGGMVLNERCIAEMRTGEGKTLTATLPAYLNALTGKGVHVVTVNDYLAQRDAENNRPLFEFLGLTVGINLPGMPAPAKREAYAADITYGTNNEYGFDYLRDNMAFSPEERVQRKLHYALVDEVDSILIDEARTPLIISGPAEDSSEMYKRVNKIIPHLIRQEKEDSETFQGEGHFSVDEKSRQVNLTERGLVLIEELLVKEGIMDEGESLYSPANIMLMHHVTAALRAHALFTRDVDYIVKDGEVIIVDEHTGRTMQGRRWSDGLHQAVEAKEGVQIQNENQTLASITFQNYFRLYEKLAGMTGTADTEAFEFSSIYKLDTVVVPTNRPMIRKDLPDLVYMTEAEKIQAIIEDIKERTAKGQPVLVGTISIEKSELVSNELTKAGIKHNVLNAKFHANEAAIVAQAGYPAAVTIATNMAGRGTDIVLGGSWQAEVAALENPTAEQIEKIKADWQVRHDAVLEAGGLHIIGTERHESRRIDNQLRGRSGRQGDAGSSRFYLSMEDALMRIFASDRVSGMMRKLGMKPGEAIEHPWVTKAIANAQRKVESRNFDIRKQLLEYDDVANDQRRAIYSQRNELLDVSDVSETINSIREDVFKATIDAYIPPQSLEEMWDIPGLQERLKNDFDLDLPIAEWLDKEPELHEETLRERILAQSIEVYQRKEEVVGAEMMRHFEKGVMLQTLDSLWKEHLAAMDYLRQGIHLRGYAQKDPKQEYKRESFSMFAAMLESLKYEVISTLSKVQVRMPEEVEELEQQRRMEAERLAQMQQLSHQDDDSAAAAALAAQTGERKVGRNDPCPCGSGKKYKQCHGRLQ
Chain of Sialic acid-binding Ig-like lectin 9 (Homo sapiens) (Q9Y336 whole entry): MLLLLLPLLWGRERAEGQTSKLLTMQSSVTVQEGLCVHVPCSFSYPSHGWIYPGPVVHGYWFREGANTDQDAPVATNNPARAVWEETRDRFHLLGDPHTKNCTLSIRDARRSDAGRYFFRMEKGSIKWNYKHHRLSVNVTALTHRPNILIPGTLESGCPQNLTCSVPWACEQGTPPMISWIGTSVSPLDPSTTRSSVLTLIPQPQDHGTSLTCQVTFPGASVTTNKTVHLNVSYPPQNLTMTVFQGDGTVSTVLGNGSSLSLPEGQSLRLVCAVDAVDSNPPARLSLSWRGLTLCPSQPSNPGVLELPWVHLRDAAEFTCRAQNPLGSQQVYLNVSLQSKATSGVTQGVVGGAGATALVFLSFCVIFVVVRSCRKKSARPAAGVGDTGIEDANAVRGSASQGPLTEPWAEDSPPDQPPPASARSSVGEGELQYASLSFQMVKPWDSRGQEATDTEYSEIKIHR
Chain of Chromo domain-containing protein 1 (Saccharomyces cerevisiae (strain ATCC 204508 / S288c) (Baker's yeast)) (P32657 whole entry, the tested form may be a part): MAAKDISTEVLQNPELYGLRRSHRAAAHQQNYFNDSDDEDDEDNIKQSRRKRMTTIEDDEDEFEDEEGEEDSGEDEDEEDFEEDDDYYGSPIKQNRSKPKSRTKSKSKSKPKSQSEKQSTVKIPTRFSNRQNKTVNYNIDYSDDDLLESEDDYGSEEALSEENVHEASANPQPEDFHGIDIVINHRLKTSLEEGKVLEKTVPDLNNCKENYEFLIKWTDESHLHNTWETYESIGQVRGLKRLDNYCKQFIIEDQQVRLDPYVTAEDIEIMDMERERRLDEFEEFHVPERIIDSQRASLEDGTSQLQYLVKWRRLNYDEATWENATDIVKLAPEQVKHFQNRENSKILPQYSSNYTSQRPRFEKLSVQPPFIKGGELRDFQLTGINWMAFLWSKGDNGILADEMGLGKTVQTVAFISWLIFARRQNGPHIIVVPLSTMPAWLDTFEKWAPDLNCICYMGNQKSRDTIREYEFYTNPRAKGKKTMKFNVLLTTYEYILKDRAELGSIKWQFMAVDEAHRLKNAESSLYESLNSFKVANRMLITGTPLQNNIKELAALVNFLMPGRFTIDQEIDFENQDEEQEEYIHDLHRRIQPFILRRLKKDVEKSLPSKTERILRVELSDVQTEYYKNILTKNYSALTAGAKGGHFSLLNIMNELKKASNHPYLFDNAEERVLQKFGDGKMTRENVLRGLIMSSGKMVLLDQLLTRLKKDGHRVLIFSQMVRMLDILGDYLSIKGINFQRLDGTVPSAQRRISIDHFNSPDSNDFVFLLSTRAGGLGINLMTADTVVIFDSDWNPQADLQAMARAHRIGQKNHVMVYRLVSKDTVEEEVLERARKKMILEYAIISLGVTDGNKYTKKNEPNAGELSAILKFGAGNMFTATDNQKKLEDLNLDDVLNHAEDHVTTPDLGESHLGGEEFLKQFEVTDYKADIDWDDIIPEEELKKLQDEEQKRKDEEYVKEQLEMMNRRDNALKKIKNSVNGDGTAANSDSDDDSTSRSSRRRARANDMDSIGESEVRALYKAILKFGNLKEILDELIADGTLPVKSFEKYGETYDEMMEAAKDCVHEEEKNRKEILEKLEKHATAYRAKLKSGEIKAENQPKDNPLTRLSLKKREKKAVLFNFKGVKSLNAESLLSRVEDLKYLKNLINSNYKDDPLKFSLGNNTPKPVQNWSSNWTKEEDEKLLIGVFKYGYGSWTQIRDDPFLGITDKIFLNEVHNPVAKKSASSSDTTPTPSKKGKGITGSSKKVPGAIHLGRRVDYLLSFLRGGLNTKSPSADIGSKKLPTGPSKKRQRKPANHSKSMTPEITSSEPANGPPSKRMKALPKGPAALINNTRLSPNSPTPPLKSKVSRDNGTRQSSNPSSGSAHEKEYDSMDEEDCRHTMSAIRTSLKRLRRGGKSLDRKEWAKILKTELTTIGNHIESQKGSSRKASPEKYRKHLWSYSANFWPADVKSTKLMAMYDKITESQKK

In the case of `O=C(NCCN1CCOCC1)NCC(O)c1cccc(F)c1` (stereo not given), the Percent Effect is -4.85% in experiment [1]; 16.2% in experiment [2]; -10.5% in experiment [3]; 13.6% in experiment [4]; 5.75% in experiment [5]; -6.01% in [6]. Besides, the Percent Effect in experiment [7] was 4.68%; in experiment [8] it was 10.8%; in [9], 5.42%; in [10], 11.1%; in experiment [11], -10.8%.
`Cc1cc(CN2CCCC(C)(CO)C2)ccc1F` (stereo not given): the Percent Effect in experiment [1] is 0.156%; in experiment [2] it was 5.41%; in experiment [3], -7.31%; in [4] it was 1.4%; in [5] it was 2.05%; in experiment [6], 12.2%. Further, the Percent Effect in experiment [7] is 0.0858%; in experiment [8], 5.91%; in experiment [9], -1.07%; in experiment [10], 3.7%; in experiment [11], -7.89%.
Regarding `c1ccc(N2CCOC3(CCCN(c4nncs4)C3)C2)nc1` (stereo not given), the Percent Effect is -3.17% in [1]; 7.79% in experiment [2]; 3.64% in [3]; 2.14% in experiment [4]; -1.28% in experiment [5]; 3.23% in [6]. Moreover, the Percent Effect in [7] is 14.4%; in experiment [8], -6.63%; in experiment [9], 3.17%; in [10], 8.97%; in experiment [11], -7.1%.
Regarding `CC(=O)N1CCN(C(=O)CCOc2ccc(C(C)C)cc2)CC1`, the Percent Effect in experiment [1] is -2.33%; in experiment [2], 7.89%; in experiment [3], 5.03%; in experiment [4] it was 10.9%; in [5], -2.26%; in [6], 2.3%. Moreover, the Percent Effect in [7] was 14.4%; in experiment [8], 0.908%; in experiment [9], 5.39%; in experiment [10], 4.88%; in experiment [11], -1.04%.
Turning to `Cc1cnc(N2CC3(CCN(C(=O)c4ccoc4)C3)C2)nc1`, the Percent Effect is -4.42% in experiment [1]; 5.2% in experiment [2]; 2.7% in experiment [3]; 2.78% in [4]; -3.64% in experiment [5]; -30.3% in experiment [6]. Further, the Percent Effect is 15% in experiment [7]; 1.13% in experiment [8]; 0% in experiment [9]; 1.24% in experiment [10]; -4.73% in [11].
Turning to `CC(C)c1cc(NC(=O)CN2CCc3c(nc(C(C)C)n3C)C2)on1`, the Percent Effect was -0.514% in experiment [1]; 0% in [2]; -3.17% in [3]; 8.75% in experiment [4]; 2.62% in experiment [5]; -4.98% in experiment [6]. Moreover, the Percent Effect was 17.9% in [7]; 12% in [8]; 5.83% in experiment [9]; 9.76% in experiment [10]; -7.27% in [11].
Regarding `CCn1cc(CN2CCCN(C(=O)c3sccc3C#N)CC2)cn1`, the Percent Effect in [1] was -4.12%; in [2], 2.53%; in experiment [3], -2.86%; in experiment [4], -2.29%; in experiment [5], -1.04%; in experiment [6] it was -1.14%. Also, the Percent Effect in experiment [7] was -7.94%; in experiment [8], -14%; in experiment [9], 2.46%; in [10], 3.8%; in experiment [11], 4.04%.
Turning to `CC(C)c1nnc2n1CCN(C(=O)c1ccc(OCC(N)=O)cc1)C2`, the Percent Effect was -8.09% in [1]; 18.2% in [2]; -2.69% in experiment [3]; -4.74% in [4]; 4.41% in experiment [5]; -1.9% in experiment [6]. The Percent Effect is 9.62% in [7]; 4.02% in experiment [8]; 6.67% in experiment [9]; 11.8% in experiment [10]; -16.8% in experiment [11].
For `O=S(=O)(Nc1cnn(C2CCOCC2)c1)c1ccc2c(c1)CCO2`, the Percent Effect is -1.97% in experiment [1]; -2.6% in experiment [2]; -19.5% in experiment [3]; 5.92% in experiment [4]; -0.296% in experiment [5]; -9.68% in experiment [6]. The Percent Effect in experiment [7] was 12%; in experiment [8], 13%; in experiment [9] it was 1.06%; in experiment [10], -1.28%; in [11], -7.66%.
Take `CCS(=O)(=O)N1Cc2nccn2CC(COc2cccnc2)C1` (stereo not given): the Percent Effect in [1] was -5.39%; in [2], 10.7%; in experiment [3], -4.67%; in experiment [4], 3.69%; in experiment [5] it was 3.48%; in [6] it was -35.7%. The Percent Effect in experiment [7] is 15.4%; in experiment [8], 3.42%; in experiment [9], 7.29%; in [10], 12.5%; in [11], -8.7%.
